# Where “and” joins values, the source holds several entries; their conditions need not be identical. Identical values can stand only once. Compounds without any hit were thinned out: in the full panel of roughly 83,000, 20% have a hit.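 A percent growth of 40 corresponds to 60% growth inhibition; 0 means no net growth; -100 means all cells died. Active threshold: below 10.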 Calls of active or inactive are those of the source.
# System: A498 renal
# Assay: NCI-60 one-dose screen, 48 h (100 = growth as untreated, 0 = no growth, -100 = all killed)
# Details: 10 µM
row,Structure (SMILES),growth
1,COc1ccccc1[As]=[As]c1ccccc1OC (stereo not given),-96.3% (active)
2,O=S(=O)(F)c1ccc(Cl)cc1,122% (inactive)
3,C/C1=C\[C@H](C)C[C@H](C)OC(=O)C[C@H](c2ccc(O)cc2)NC(=O)[C@@H](Cc2c(Br)[nH]c3ccccc23)N(C)C(=O)[C@H](C)NC(=O)[C@@H](C)C1,-78.8% (active)
4,[Cl][Hg][c]1ccc2ccccc2c1,-9.18% (active)
5,COc1cc(/C=C(/C)[N+](=O)[O-])ccc1O,87.9% (inactive) and 100% (inactive)
6,O=[N+]([O-])c1cc[n+]([O-])c2ccccc12,-34.7% (active)
7,[O-][n+]1ccccc1S,78.7% (inactive)
8,NNc1ccccc1,97.5% (inactive)
9,O=C1CCC(=O)N1SC(Cl)(Cl)Cl,127% (inactive)
10,Cc1cc([N+](=O)[O-])c2ccccc2[n+]1[O-],-59.8% (active) and -80.3% (active)
11,CC/C(=C/c1ccc(OC)cc1)[N+](=O)[O-],85.5% (inactive)
12,COc1cc(/C=C\[N+](=O)[O-])ccc1O,97.6% (inactive) and 102% (inactive)
13,Oc1c(I)cc(I)cc1I,97.9% (inactive)
14,COC(=O)C1C(O)C(C)C(O)C(C)/C=C\C=C(C)C(=O)Nc2c(C)c(OC(C)=O)c3c(c2O)C(=O)C(C)=C2OCOC(=C23)C(C)=CC(C)(O)C(O)C(C)C1O (stereo not given),102% (inactive)
15,COC1CC2C=C(C)/C=C/C=C/C(=O)NC(c3ccccc3)C/C=C/CCC(O)CC(=O)C2=C1O (stereo not given),-87.7% (active)
16,C=C1C(=O)O[C@@H]2C[C@@H](C)[C@@H]3C=CC(=O)[C@@]3(C)[C@@H](O)[C@H]12,-17.1% (active)
17,CC12OOC(c3ccccc31)c1c2ccc2ccccc12 (stereo not given),133% (inactive)
18,Cn1c(O)c(N=O)c(=O)n(C)c1=O,84.5% (inactive) and 97% (inactive)
19,CC(C)C1(NC(=O)C2CC3c4cccc5[nH]cc(c45)CC3N(C)C2)OC2(O)C3CCCN3C(=O)C(Cc3ccccc3)N2C1=O (stereo not given),97.5% (inactive)
20,C#CC1(O)CCC(C(C)(C)C)CC1 (stereo not given),99.5% (inactive)
21,O=[N+]([O-])/C=C/c1ccc(Cl)cc1[N+](=O)[O-],106% (inactive)
22,COC12c3c(C)cc(O)c4c(=O)occ(c34)C(=O)C1C13COC(=O)c4c(O)cc(C)c(c41)C(=O)C2C3OC(C)=O (stereo not given),114% (inactive)
23,[Cl][Sn]([c]1ccccc1)([c]1ccccc1)[c]1ccccc1,-91% (active)
24,C=NCC#N,110% (inactive)
25,CC(=O)[O][Hg][c]1c(C)c(C)cc(C)c1C,101% (inactive)
26,[Cl][Hg][c]1ccc(Cl)s1,104% (inactive)
27,COc1ccc(/C=C(\C)[N+](=O)[O-])cc1OC,111% (inactive)

# System: HL-60(TB) leukemia
# Assay: as above
# Details: 10 µM
row,Structure (SMILES),growth
1,COc1ccccc1[As]=[As]c1ccccc1OC (stereo not given),-37.1% (active)
2,O=S(=O)(F)c1ccc(Cl)cc1,123% (inactive)
3,C/C1=C\[C@H](C)C[C@H](C)OC(=O)C[C@H](c2ccc(O)cc2)NC(=O)[C@@H](Cc2c(Br)[nH]c3ccccc23)N(C)C(=O)[C@H](C)NC(=O)[C@@H](C)C1,-44% (active)
4,CC1CCC2(OC1)OC1C(O)C3C4CCC5CC(OC6OC(CO)C(OC7OC(CO)C(O)C(OC8OCC(O)C(O)C8O)C7OC7OC(CO)C(O)C(OC8OC(CO)C(O)C(O)C8O)C7O)C(O)C6O)C(O)CC5(C)C4CCC3(C)C1C2C (stereo not given),-17.1% (active)
5,[Cl][Hg][c]1ccc2ccccc2c1,-20.3% (active)
6,COc1cc(/C=C(/C)[N+](=O)[O-])ccc1O,-17.3% (active) and -34.3% (active)
7,O=[N+]([O-])c1cc[n+]([O-])c2ccccc12,-26.9% (active)
8,[O-][n+]1ccccc1S,109% (inactive)
9,NNc1ccccc1,5.84% (active)
10,O=C1CCC(=O)N1SC(Cl)(Cl)Cl,100% (inactive)
11,Cc1cc([N+](=O)[O-])c2ccccc2[n+]1[O-],41% (inactive) and -30.6% (active)
12,CC/C(=C/c1ccc(OC)cc1)[N+](=O)[O-],-1.61% (active)
13,COc1cc(/C=C\[N+](=O)[O-])ccc1O,9.29% (active) and 48.1% (inactive)
14,Oc1c(I)cc(I)cc1I,105% (inactive)
15,COC(=O)C1C(O)C(C)C(O)C(C)/C=C\C=C(C)C(=O)Nc2c(C)c(OC(C)=O)c3c(c2O)C(=O)C(C)=C2OCOC(=C23)C(C)=CC(C)(O)C(O)C(C)C1O (stereo not given),72.3% (inactive)
16,COC1CC2C=C(C)/C=C/C=C/C(=O)NC(c3ccccc3)C/C=C/CCC(O)CC(=O)C2=C1O (stereo not given),-5.27% (active)
17,CC12OOC(c3ccccc31)c1c2ccc2ccccc12 (stereo not given),-63.5% (active)
18,Cn1c(O)c(N=O)c(=O)n(C)c1=O,96.6% (inactive) and 101% (inactive)
19,CC(C)C1(NC(=O)C2CC3c4cccc5[nH]cc(c45)CC3N(C)C2)OC2(O)C3CCCN3C(=O)C(Cc3ccccc3)N2C1=O (stereo not given),73.9% (inactive)
20,C#CC1(O)CCC(C(C)(C)C)CC1 (stereo not given),140% (inactive)
21,O=[N+]([O-])/C=C/c1ccc(Cl)cc1[N+](=O)[O-],33.9% (inactive)
22,COC(C(=O)C(O)C(C)O)C1Cc2cc3cc(OC4CC(OC(C)=O)C(OC5CC(O)C(OC)C(C)O5)C(C)O4)cc(O)c3c(O)c2C(=O)C1OC1CC(OC2CC(OC3CC(C)(O)C(OC(=O)C(C)C)C(C)O3)C(O)C(C)O2)C(O)C(C)O1 (stereo not given),-46.3% (active)
23,COC12c3c(C)cc(O)c4c(=O)occ(c34)C(=O)C1C13COC(=O)c4c(O)cc(C)c(c41)C(=O)C2C3OC(C)=O (stereo not given),100% (inactive)
24,[Cl][Sn]([c]1ccccc1)([c]1ccccc1)[c]1ccccc1,-25.3% (active)
25,C=NCC#N,99.1% (inactive) and 112% (inactive)
26,CC(=O)[O][Hg][c]1c(C)c(C)cc(C)c1C,-13.1% (active)
27,[Cl][Hg][c]1ccc(Cl)s1,-17.2% (active)
28,COc1ccc(/C=C(\C)[N+](=O)[O-])cc1OC,-38.4% (active)

# — PubChem BioAssay (NCI)
